In PubChem BioAssay (EPA / NIEHS):
Some compounds were tested as several samples or in several runs, with calls that do not always agree. Calls of active or inactive are those of the source. Rule for the calls: active = hit-call score of the fitted dose curve at least 0.9, where 1 is the maximum; inactive = score below 0.9.

What follows are compounds tested against CCAAT/enhancer-binding protein beta (Homo sapiens) (UniProt P17676) (assay: ATG_C_EBP_CIS: Attagene CIS-FACTORIAL HepG2 Assay for human CCAAT/Enhancer Binding Protein (C/EBP) beta (AID 2282927)). Details: HepG2 Attagene cis-factorial transcription factor reporter; actives raise or lower the signal.
Chain of CCAAT/enhancer-binding protein beta (Homo sapiens) (P17676 whole entry, looked up): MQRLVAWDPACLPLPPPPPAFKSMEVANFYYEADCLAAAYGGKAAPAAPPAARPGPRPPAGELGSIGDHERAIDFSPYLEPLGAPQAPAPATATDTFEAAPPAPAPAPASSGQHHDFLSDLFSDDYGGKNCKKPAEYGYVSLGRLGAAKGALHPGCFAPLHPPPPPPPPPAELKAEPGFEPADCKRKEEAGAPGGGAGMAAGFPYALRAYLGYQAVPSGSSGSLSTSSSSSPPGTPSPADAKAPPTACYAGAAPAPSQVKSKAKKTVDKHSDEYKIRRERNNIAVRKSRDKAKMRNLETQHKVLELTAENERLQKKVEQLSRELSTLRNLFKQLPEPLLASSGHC
Experimental: ATG_CIS is a cell-based, multiplexed-readout assay that uses HepG2, a human liver cell line, with measurements taken at 24 hours after chemical dosing in a 24-well plate.ATG_C_EBP_CIS is one of 52 assay component(s) measured or calculated from the ATG_CIS assay. It is designed to make measurements of mRNA induction, a form of inducible reporter, as detected with fluorescence intensity signals by Reverse transcription polymerase chain reaction (RT-PCR) and Capillary electrophoresis technology.Data from the assay component ATG_C_EBP_CIS was analyzed into 1 assay endpoint. This assay endpoint, ATG_C_EBP_CIS, was analyzed with bidirectional fitting relative to DMSO as the negative control and baseline of activity. Using a type of inducible reporter, measures of mRNA for gain or loss-of-signal activity can be used to understand the reporter gene at the transcription factor-level as they relate to the gene CEBPB. Furthermore, this assay endpoint can be referred to as a primary readout, because this assay has produced multiple assay endpoints where this one serves a reporter gene function. To generalize the intended target to other relatable targets, this assay endpoint is annotated to the dna binding intended target family, where the subfamily is basic leucine zipper.
Human liver HepG2 cells are transiently transfected with multiple reporter transcription units (MRTUs) in 6-well plates using FuGene 6 reagent (Roche; 3 ml FuGene/1 mg DNA). The MRTU constructs are regulated by a cis-regulating element (promoter). […] A major difference between the CIS and TRANS system is that in CIS activities of endogenous TFs are measured, whereas the TRANS assay evaluates changes in activities of exogenous, chimeric NR-Gal4 proteins. […] At the end of 24 hour incubation, total RNA was isolated using TriZol reagent (Invitrogen). The isolated RNA is then reverse-transcribed using oligo(dT) primer and Mo-MLV reverse transcriptase (Invitrogen) with DNAse I (Ambion) treatment for 30 min. The one-tenth of the produced cDNA was amplified by PCR using Taq DNA polymerase (Invitrogen) and two reporter sequence-specific primers. The PCR products were fluorescently labeled by primer extension with 6-arboxyfluorescein (6-FAM) 5'-labeled reporter sequence-specific primer (2 min at 95 C, 20 s at 68 C and 10 min at 72 C) and these products were digested with 5U of HpaI (New England Biolabs) for 2h at 37 C. The fragments were purified using Qiaquick PCR columns (Qiagen), analyzed on an ABI 3130xL genetic analyzer (Applied Biosystems) with peak positions identified by using a set of X-rhodamine (ROX)-labeled MapMarker1000 molecular weight standards (BioVentures). The raw capillary electrophoresis data was processed using Attagraph software (Attagene).
`CCCCC1CCCCC(=O)O1` (stereo not given) was tested, and the outcome was “inactive”.
With `COc1cc(OC)c2ccc(=O)oc2c1` the outcome was “inactive”.
`CC/C(=C(\c1ccccc1)c1ccc(OCCN(C)C)cc1)c1ccccc1` was tested, and the outcome was “inactive”.
`COC(=O)C(C)Oc1ccc(Oc2ncc(C(F)(F)F)cc2Cl)cc1` (stereo not given) was tested, and the outcome was “inactive”.
`CC(O)CN` (stereo not given) was tested, and the outcome was “inactive”.
`N#CCCNCCC#N` was tested, and the outcome was “inactive”.
With `CC(C)CCCC(C)(C)O` the outcome was “inactive”.
`CCCC1CCOC(C)S1` (stereo not given) was tested, and the outcome was “inactive”.
`CCCCCCCCCO` was tested, and the outcome was “inactive”.
With `CCCCCCC(O)CCOC(C)=O` (stereo not given) the outcome was “inactive”.
With `CCCCOC(=O)C(C)OC(=O)CCC` (stereo not given) the outcome was “inactive”.
With `Cc1cc(O)c2c(c1)C(=O)c1cc(O)cc(O)c1C2=O` the AC50 was 12.5 µM (active).
In the case of `Cc1cc(O)c(C)c(C)c1O`, the outcome is reported as “inactive”.
With `C[C@]12CC[C@@H]3c4ccc(O)cc4CC[C@H]3[C@@H]1CC[C@@H]2O` the outcome was “inactive”.
`CCCCCCCCCC(=O)OCC` was tested, and the outcome was “inactive”.
With `C=COCC1CCC(COC=C)CC1` (stereo not given) the outcome was “inactive”.
`Nc1cc([N+](=O)[O-])ccc1C(=O)O` was tested, and the outcome was “inactive”.
For `CC(=N[Si](C)(C)C)O[Si](C)(C)C`, the outcome was “inactive”.
With `Cc1cc(N)n(-c2ccccc2)n1` the outcome was “inactive”.
In the case of `CC1=CC(O)CC(C)(C)C1` (stereo not given), the outcome is reported as “inactive”.
In the case of `CCCCCCOc1ccc(O)cc1`, the outcome is reported as “inactive”.
For `CCCCCCCCOS(=O)(=O)O`, the outcome was “inactive”.
`CC(C)(CO)CO` was tested, and the outcome was “inactive”.
`CNC(=C[N+](=O)[O-])NCCSCc1ccc(CN(C)C)o1` was tested, and the outcome was “inactive”.
For `[Cu+]`, the outcome was “inactive”.
In the case of `CCC(C)COC(=O)CC(C)C` (stereo not given), the outcome is reported as “inactive”.
With `CC(CCO)CC(C)(C)C` (stereo not given) the outcome was “inactive”.
`CC(O)CNCC(C)O` (stereo not given) was tested, and the outcome was “inactive”.
For `CC(CO)(CO)[N+](=O)[O-]`, the outcome was “inactive”.
In the case of `O=C(c1ccc(OCCN2CCCCC2)cc1)c1c(-c2ccc(O)cc2)sc2cc(O)ccc12`, the outcome is reported as “inactive” and the AC50 is reported as 15.2 µM (active).
With `CC(=O)CCc1ccc(O)cc1` the outcome was “inactive”.
For `O=C(O)C1=NN(c2ccc(S(=O)(=O)O)cc2)C(=O)C1`, the outcome was “inactive”.
With `c1coc(CNc2ncnc3nc[nH]c23)c1` the outcome was “inactive”.
With `CCOC(=O)CC(C)C` the outcome was “inactive”.
In the case of `CCCCCCCCOC(C)=O`, the outcome is reported as “inactive”.
For `CCC(C)(C)c1cc(O)c(C(C)(C)CC)cc1O`, the AC50 was 19.8 µM (active).
With `CCCCOCCOC(=O)c1ccccc1C(=O)OCCOCCCC` the outcome was “inactive”.
With `O=C(O)CS` the outcome was “inactive”.
In the case of `NS(=O)(=O)c1cc(C(=O)O)c(NCc2ccco2)cc1Cl`, the outcome is reported as “inactive”.
